These results are taken from PubChem BioAssay (NCATS).

“And” between values parts separate entries of the source, which are not always exact repeats. Equal values may be shown once. Results filed as inconclusive are left out. A structure can be active in one record and inactive in another. The source made the active and inactive calls. Unless noted, calls follow the shape of the full dose curve.

In assay [1] the target is Androgen receptor (Homo sapiens) (UniProt P10275). In words: qHTS assay for small molecule agonists of androgen receptor signaling (AID 588515; active = well fitted curve in the direction sought with a large enough effect in the signal ratio, with a control signal flat; the % refers to the signal ratio; also: % is scaled to controls: 0 for no effect and ±100 for the full control effect). The note with it: AR-UAS-bla HEK293, beta-lactamase ratio, agonist 16 h; stronger effect = higher value. In a few lines: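 EC50 and efficacy came from Hill fits of titrations (up to 92 uM) normalized to 30 nM R1881 as 100% and DMSO as 0%. Compound exposure was 16 h at 37 C on AR-UAS-bla HEK293 cells, with a 405/460/530 nm CCF4 fluorescence read.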
A general note: In qHTS, concentration-response curves come from the screen itself.

Assay [2] shares this target. In words: qHTS assay for small molecule antagonists of androgen receptor signaling (AID 588516; active = well fitted curve in the direction sought with a large enough effect in the signal ratio, with a control signal flat, not every such curve was filed as active; the % refers to the signal ratio; also: potency is read from the fitted curve at half-maximal effect). In a few lines: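 Antagonist-mode qHTS: inhibition of R1881 (10 nM)-driven beta-lactamase expression in GripTite HEK 293 cells is measured after 16 h; values are Hill-derived IC50s normalized between R1881 and DMSO wells.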
Assay [3] deals with Bile acid receptor (Homo sapiens) (UniProt Q96RI1). In words: qHTS assay for small molecule antagonists of farnesoid X receptor signaling (AID 588526). Also: % is scaled to controls: 0 for no effect and ±100 for the full control effect. The method in brief:
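Antagonist mode: titrated compounds tested against chenodeoxycholic acid stimulation (normalized to 50 uM CDCA and DMSO) in GeneBLAzer HEK293T cells for 16 h. Beta-lactamase read by CCF4 fluorescence; IC50 from Hill fits.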

Assay [4] has the same target. In words: qHTS assay for small molecule agonists of farnesoid X receptor signaling (AID 588527).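 Also: 0% = vehicle basal and 100% = reference agonist.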 The note with it: HEK293T FXR-UAS-bla, beta-lactamase ratio, 16 h; stronger effect = higher value. In a few lines: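 Quantitative HTS used FXR-UAS-bla HEK293T cells with 16 h compound incubation at 37 C. EC50 values came from concentration-response curves normalized to chenodeoxycholic acid.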

Assay [5] has as its target Peroxisome proliferator-activated receptor delta (Homo sapiens) (UniProt Q03181). In words: qHTS assay for small molecule agonists of peroxisome proliferator-activated receptor delta signaling (AID 588534).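 Also: 0% = DMSO basal wells and 100% = positive control agonist at 10 µM.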 In a few lines: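 Cell-based beta-lactamase reporter assay run in agonist mode: cells seeded and incubated 5 hrs at 37 C, compounds added and incubated 18 hrs at 37 C. CCF4 dye fluorescence read after 2 hrs at RT; EC50 and efficacy from Hill fits.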

Assay [6] in a line: qHTS assay for small molecule antagonists of peroxisome proliferator-activated receptor delta signaling (AID 588535; active = well fitted inhibition curve with a large enough effect in the signal ratio, with a control signal flat, not every such curve was filed as active; the % refers to the signal ratio;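 as to max response: cells co-treated with a PPAR-delta agonist as stimulator during compound exposure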). The note with it: HEK293T PPARd-UAS-bla, beta-lactamase FRET ratio, 18 h; 460 nm channel. In a few lines: (§1)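 Cells were seeded at 4000 per well in assay medium containing 2% charcoal/dextran FBS and held 5 hrs at 37 C. Compounds were then added for 18 hrs. CCF4 substrate was applied for 2 hrs at room temperature before fluorescence reading.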

Assay [7] deals with Peroxisome proliferator-activated receptor delta (Homo sapiens) (UniProt Q03181). Described as above. In a few lines:
as §1

Assay [8] has as its target Peroxisome proliferator-activated receptor gamma (Homo sapiens) (UniProt P37231). In words: qHTS assay for small molecule agonists of peroxisome proliferator-activated receptor gamma signaling (AID 588536; active = well fitted curve in the direction sought with a large enough effect in the signal ratio, with a control signal flat, not every such curve was filed as active; the % refers to the signal ratio;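 also: 0% = DMSO basal wells and 100% = rosiglitazone at 2 µM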). The method in brief:
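HEK293 UAS-bla reporter line, 1% charcoal/dextran FBS; titration, 16 h, 37 C; CCF4 loading 2 h RT; fluorescence 460/530 nm. Normalized to rosiglitazone 2 uM = 100%, DMSO = 0%.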

The target is the same in assay [9]. In words: qHTS assay for small molecule antagonists of peroxisome proliferator-activated receptor gamma signaling (AID 588537; active = well fitted inhibition curve with a large enough effect in the signal ratio, with a control signal flat, not every such curve was filed as active; the % refers to the signal ratio;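 also: reporter cells co-stimulated with 50 nM rosiglitazone agonist during compound treatment; % of control where 0% means no effect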). In a few lines: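 Step one: plate 3000 HEK293 UAS-bla cells per well in medium with 1% stripped serum and hold 6-6.5 h at 37 C. Step two: add compound and 50 nM agonist for 16 h. Step three: CCF4 loading, fluorescence read.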
Assay [10] addresses Vitamin D3 receptor (Homo sapiens) (UniProt P11473). In words: qHTS assay for small molecule antagonists of vitamin D receptor signaling (AID 588541).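 Also: receptor activated by calcitriol during compound treatment; % is scaled to controls: 0 for no effect and ±100 for the full control effect.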 The method in brief:
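VDR-UAS-bla HEK293T cells in 2% charcoal-stripped FBS were stimulated with 1-alpha,25-dihydroxyvitamin D3 (3 nM final) plus compound for 16 h at 37 C. The beta-lactamase CCF4 readout was normalized to 50 nM agonist and DMSO, and Hill fits gave IC50.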

Assay [11] has the same target. In words: qHTS assay for small molecule agonists of vitamin D receptor signaling (AID 588543).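 Also: 0% = DMSO basal and 100% = reference agonist control.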 The method in brief:
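qHTS in agonist mode: compound titrations stimulate a VDR-driven β-lactamase reporter in HEK293T cells over 16 h at 37 °C. Response normalized to 50 nM 1α,25-dihydroxyvitamin D3 = 100%, DMSO = 0%; Hill fitting gives EC50 and maximal response.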

Assay [12] deals with Thyroid hormone receptor beta (Homo sapiens) (UniProt P10828). In words: qHTS assay for small molecule agonists of thyroid hormone receptor beta signaling (AID 588545). In a few lines: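 Agonist activity was read as beta-lactamase CCF4 fluorescence (405 ex, 460/530 em), scaled between DMSO (0%) and 10 nM T3 (100%), then Hill-fitted for EC50 and efficacy. HEK 293 TR-UAS-bla cells in 2% charcoal/dextran FBS medium were exposed 18 h at 37 C.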

Assay [13] can be described thus: qHTS assay for small molecule antagonists of retinoid X receptor alpha signaling (AID 588546; active = well fitted inhibition curve with a large enough effect in the signal ratio, with a control signal flat, not every such curve was filed as active; the % refers to the signal ratio;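 also: cells stimulated with 9-cis-retinoic acid as agonist; % is scaled to controls: 0 for no effect and ±100 for the full control effect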). The conditions noted are these: HEK293T RXRa-UAS-bla, beta-lactamase ratio, antagonist mode; measured here: W530 green channel, cytotoxicity proxy. In a few lines: (§2)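 Beta-lactamase reporter inhibition, read as CCF4 fluorescence ratio (ex 405, em 460/530 nm) after 2 h at RT. HEK293T UAS-bla cells, 2500/well, were stimulated with 9-cis-RA at 500 or 100 nM final alongside test compound for 18 h at 37 C.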

The target in assay [14] is Retinoic acid receptor RXR-alpha (Homo sapiens) (UniProt P19793). The assay is described as above. The conditions noted are these: HEK293T RXRa-UAS-bla, beta-lactamase ratio, antagonist mode. The method in brief: as §2
Assay [15] addresses Thyroid hormone receptor beta (Homo sapiens) (UniProt P10828). In words: qHTS assay for small molecule antagonists of thyroid hormone receptor beta signaling (AID 588547; active = well fitted inhibition curve with a large enough effect in the signal ratio, with a control signal flat, not every such curve was filed as active; the % refers to the signal ratio). The note with it: TR-UAS-bla HEK293, beta-lactamase ratio, antagonist mode, 18 h. In a few lines: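 TR-UAS-bla GripTite HEK293 cells in 2% charcoal/dextran FBS medium; compounds 0.59 nM to 92 uM with T3 at 0.4nM final, 18 h at 37 C. Beta-lactamase read by CCF4 fluorescence (460/530 nm); Hill fits gave IC50 and efficacy.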

The nature of assay [16]: qHTS assay for small molecule agonists of the antioxidant response element (ARE) signaling pathway (AID 651741; active = well fitted activation curve with a large enough effect in the signal ratio; the % refers to the signal ratio; also: potency is read from the fitted curve at half-maximal effect). The method in brief:
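HepG2 ARE-bla cells plated at 2,000 cells/well and incubated 5 h at 37 C/5% CO2 received 23 nL compound in DMSO. After 16 h at 37 C, LiveBLAzer B/G FRET substrate was applied for 2 h at room temperature and fluorescence read.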

Assay [17] is described as follows: qHTS assay for small molecule activators of the p53 signaling pathway (AID 651743; active = well fitted activation curve with a large enough effect in the signal ratio, not every such curve was filed as active; the % refers to the signal ratio; also: % of control where 0% means no effect). The note with it: HCT-116 p53RE-bla, beta-lactamase FRET ratio, 16 h; activation: stronger effect = higher value. In a few lines:
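HCT-116 p53RE-bla, 4,000 cells/well; 5 h settle; cpd/DMSO 16 h, 37 C; LiveBLAzer B/G 2 h RT; fluorescence intensity.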

Assay [18] is described as follows: qHTS assay for small molecule activators of the nuclear factor-kappa B (NF-kB) signaling pathway (AID 651749; active = well fitted activation curve with a large enough effect in the signal ratio; the % refers to the signal ratio; also: % of control where 0% means no effect). The note with it: NF-kB-bla ME-180 cells, beta-lactamase FRET ratio, 16 h; activation: stronger effect = higher value. In a few lines:
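Incubation lasted 16 hr at 37C in 5% CO2 after 23 nL compound addition to ME-180 NF-kB-bla cells. Activation appears as beta-lactamase-mediated FRET loss.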

The target of assay [19] is Peroxisome proliferator-activated receptor alpha (Homo sapiens) (UniProt Q07869). In words: qHTS assay for small molecule agonists of the peroxisome proliferator-activated receptor alpha (PPARalpha) signaling pathway (AID 651778; active = well fitted curve in the direction sought with a large enough effect; an effect the other way counts as inactive or inconclusive; also: % of control where 0% means no effect). The note with it: PathHunter PPARalpha complementation, chemiluminescence, 6 h; stronger effect = higher value. In a few lines: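 Enzyme-fragment complementation assay in which ligand-bound PPARalpha translocates and forms an active enzyme that generates chemiluminescence. Cells were plated overnight, exposed to compound for 6 hr at 37 C, and then given detection reagent for 60 min at room temperature.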

Assay [20] can be described thus: qHTS assay for small molecule agonists of the antioxidant response element (ARE) signaling pathway measured by Nrf2-dependant transcriptional activity - cell viability counter screen (AID 720653; active = well fitted curve in the direction sought with a large enough effect in the repeat runs; an effect the other way counts as inactive or inconclusive; also: % is scaled to controls: 0 for no effect and ±100 for the full control effect). The conditions noted are these: ARE-bla HepG2 viability, CellTiter-Glo ATP luminescence, 16 h; stronger effect = lower value. In a few lines: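 ARE-bla HepG2 cells treated with compounds for 16 h at 37C; this counter screen measures viability as intracellular ATP by CellTiter-Glo luminescence after 30 min at room temperature.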

Assay [21] can be described thus: qHTS assay for cell viability of HEK293 cells (AID 743288; active = well fitted curve in the direction sought with a large enough effect; an effect the other way counts as inactive or inconclusive; also: % is scaled to controls: 0 for no effect and ±100 for the full control effect; nearly all actives have a fitted effect of over 50% in size). The conditions noted are these: ATP luminescence (CellTiter-Glo), 18 h; max response: stronger effect = lower value. The method in brief: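 The Tox21 protocol used parental HEK293 cells treated for 18 h at 37 C with compounds delivered by pintool; ATP-coupled luminescence after 30 min at room temperature gave viability.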

Assay [22] in a line: qHTS assay for cell viability of the p53RE-bla HCT-116 cell line (AID 743292; active = well fitted curve in the direction sought with a large enough effect; an effect the other way counts as inactive or inconclusive; also: % is scaled to controls: 0 for no effect and ±100 for the full control effect; nearly all actives have a fitted effect of over 55% in size). In a few lines: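 CellSensor p53RE-bla HCT-116 cells, 4,000/well, preincubated 5 h at 37 C, then exposed to compounds in DMSO for 16 h at 37 C. Viability read as CellTiter-Glo luminescence (intracellular ATP) after 30 min at room temperature.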
Assay [23] is described as follows: Primary qHTS for Huh7 cytotoxicity: counterscreen for inhibitors of MERS-S pseudotyped particle cell entry (AID 1479147). The conditions noted are these: outcome: dose series up to 57.1 µM unless noted.
Assay [24] in a line: Primary qHTS for inhibitors of MERS-S pseudo-typed particle cell entry (AID 1479149). Also: nearly all actives have a fitted effect of over 60% in size. The conditions noted are these: outcome: dose series up to 57.1 µM unless noted.
Assay [25] is described as follows: Primary qHTS for Vero E6 cytotoxicity: counterscreen for inhibitors of SARS-S pseudo-typed particle cell entry (AID 1479150). The conditions noted are these: outcome: dose series up to 57.1 µM unless noted.
Assay [26] in a line: Cytotoxicity counterscreen for inhibitors of SARS-CoV-2 cell entry (AID 1645845). Also: nearly all actives have a fitted effect of over 50% in size. The note with it: outcome: dose series up to 57.1 µM unless noted. In a few lines:
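HEK293-ACE2 cells (Expi293F stably expressing human ACE2) seeded overnight, then compound for 1 h plus 48 h at 37C. Viability as ATP content by luminescence; normalized to wells with cells and media-only wells.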

Assay [27] is described as follows: Primary qHTS to identify inhibitors of SARS-CoV-2 cell entry (AID 1645846). Also: nearly all actives have a fitted effect of over 45% in size. The conditions noted are these: SARS-CoV-2 pseudovirus cell entry assay, luminescence; activity change, negative = inhibition: at 57.1 µM (top of the series) unless noted. The method in brief: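 Data are normalized to wells receiving SARS-CoV-2-S pseudoparticles and those given bald particles. Entry signal was luciferase luminescence in stable hACE2 Expi293F cells, 48 hr post-infection, after 1 hr compound pretreatment.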

Assay [28] deals with Glutathione peroxidase 1 (Homo sapiens) (UniProt P07203). In words: Primary qHTS Assay for Inhibitors of Recombinant Selenoprotein Glutathione Peroxidase 1 (GPX1) (AID 1845191; active = well fitted curve in the direction sought with a large enough effect; an effect the other way counts as inactive or inconclusive; also: % is scaled to controls: 0 for no effect and ±100 for the full control effect; nearly all actives have a fitted effect of over 65% in size). The method in brief:
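GR-coupled assay: compounds preincubated 30 min at room temperature with GPX1, then reaction started with CHP; final 10 nM GPX1, 1 mM GSH, 0.5 mM CHP, 0.5 mM NADPH, 100 nM GR, 0.01% BSA, pH 7.5 Tris buffer. NADPH fluorescence (340/450 nm) read at 0 and 15 min.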

Chain of Peroxisome proliferator-activated receptor gamma (Homo sapiens) (P37231 whole entry, looked up): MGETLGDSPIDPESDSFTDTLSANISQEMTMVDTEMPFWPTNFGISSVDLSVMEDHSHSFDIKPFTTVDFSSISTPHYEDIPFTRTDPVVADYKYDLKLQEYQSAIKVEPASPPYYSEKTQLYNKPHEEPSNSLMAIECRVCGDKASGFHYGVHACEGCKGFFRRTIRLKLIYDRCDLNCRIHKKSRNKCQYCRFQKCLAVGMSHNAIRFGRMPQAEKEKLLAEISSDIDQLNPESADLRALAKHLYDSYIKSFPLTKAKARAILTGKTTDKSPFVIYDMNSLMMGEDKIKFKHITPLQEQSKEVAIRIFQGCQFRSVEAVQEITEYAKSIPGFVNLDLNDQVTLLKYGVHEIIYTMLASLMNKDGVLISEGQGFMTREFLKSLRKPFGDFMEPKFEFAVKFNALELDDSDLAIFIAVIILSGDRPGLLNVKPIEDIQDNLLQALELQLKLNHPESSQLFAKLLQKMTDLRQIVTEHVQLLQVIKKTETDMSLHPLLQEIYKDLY
Chain of Thyroid hormone receptor beta (Homo sapiens) (P10828 whole entry, looked up): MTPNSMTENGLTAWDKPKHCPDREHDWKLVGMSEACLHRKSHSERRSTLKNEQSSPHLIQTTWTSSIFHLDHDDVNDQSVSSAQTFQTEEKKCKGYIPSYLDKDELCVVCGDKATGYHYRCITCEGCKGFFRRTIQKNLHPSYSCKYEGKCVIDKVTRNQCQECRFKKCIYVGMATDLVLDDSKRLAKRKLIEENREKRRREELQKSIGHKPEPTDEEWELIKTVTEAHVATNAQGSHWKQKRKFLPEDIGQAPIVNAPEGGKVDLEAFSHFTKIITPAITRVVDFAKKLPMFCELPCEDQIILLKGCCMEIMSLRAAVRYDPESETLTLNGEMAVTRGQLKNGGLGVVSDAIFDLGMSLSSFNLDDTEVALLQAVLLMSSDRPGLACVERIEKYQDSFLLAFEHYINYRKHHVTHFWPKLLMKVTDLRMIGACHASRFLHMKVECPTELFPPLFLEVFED
Chain of Vitamin D3 receptor (Homo sapiens) (P11473 whole entry, looked up): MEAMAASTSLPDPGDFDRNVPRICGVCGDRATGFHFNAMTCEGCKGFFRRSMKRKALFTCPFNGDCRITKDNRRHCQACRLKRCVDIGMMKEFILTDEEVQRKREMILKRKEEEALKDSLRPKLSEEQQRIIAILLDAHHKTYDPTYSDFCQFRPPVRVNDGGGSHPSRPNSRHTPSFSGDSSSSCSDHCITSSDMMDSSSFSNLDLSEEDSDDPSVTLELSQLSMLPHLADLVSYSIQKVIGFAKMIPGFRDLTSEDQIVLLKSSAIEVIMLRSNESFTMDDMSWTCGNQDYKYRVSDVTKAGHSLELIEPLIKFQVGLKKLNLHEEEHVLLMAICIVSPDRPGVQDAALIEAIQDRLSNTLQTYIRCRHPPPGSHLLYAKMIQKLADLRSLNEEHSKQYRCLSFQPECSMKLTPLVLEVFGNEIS
Chain of Androgen receptor (Homo sapiens) (P10275 whole entry, looked up): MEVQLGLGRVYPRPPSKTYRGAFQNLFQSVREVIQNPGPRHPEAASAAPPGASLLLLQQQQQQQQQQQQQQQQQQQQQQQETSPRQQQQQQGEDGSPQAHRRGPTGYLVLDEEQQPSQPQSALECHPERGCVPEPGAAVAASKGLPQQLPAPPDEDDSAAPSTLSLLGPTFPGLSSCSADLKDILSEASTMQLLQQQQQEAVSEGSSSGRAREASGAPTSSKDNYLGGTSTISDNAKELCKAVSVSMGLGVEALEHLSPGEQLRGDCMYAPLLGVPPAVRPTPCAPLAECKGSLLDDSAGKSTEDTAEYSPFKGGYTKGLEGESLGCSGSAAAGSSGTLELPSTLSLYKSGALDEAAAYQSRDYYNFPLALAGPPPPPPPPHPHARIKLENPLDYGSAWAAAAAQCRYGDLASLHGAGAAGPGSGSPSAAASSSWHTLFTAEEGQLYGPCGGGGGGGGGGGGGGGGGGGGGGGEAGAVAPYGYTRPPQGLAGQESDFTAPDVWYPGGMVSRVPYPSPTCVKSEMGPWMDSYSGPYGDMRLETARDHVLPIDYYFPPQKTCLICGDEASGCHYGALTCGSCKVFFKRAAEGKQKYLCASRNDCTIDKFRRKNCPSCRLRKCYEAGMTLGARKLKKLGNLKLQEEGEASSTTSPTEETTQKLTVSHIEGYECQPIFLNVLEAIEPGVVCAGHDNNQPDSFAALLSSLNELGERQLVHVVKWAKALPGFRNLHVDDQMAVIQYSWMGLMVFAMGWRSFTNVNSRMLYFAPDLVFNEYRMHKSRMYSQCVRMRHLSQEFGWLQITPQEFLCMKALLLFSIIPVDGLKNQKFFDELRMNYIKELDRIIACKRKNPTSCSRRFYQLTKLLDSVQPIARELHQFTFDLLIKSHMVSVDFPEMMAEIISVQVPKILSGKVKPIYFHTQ
Chain of Bile acid receptor (Homo sapiens) (Q96RI1 whole entry, looked up): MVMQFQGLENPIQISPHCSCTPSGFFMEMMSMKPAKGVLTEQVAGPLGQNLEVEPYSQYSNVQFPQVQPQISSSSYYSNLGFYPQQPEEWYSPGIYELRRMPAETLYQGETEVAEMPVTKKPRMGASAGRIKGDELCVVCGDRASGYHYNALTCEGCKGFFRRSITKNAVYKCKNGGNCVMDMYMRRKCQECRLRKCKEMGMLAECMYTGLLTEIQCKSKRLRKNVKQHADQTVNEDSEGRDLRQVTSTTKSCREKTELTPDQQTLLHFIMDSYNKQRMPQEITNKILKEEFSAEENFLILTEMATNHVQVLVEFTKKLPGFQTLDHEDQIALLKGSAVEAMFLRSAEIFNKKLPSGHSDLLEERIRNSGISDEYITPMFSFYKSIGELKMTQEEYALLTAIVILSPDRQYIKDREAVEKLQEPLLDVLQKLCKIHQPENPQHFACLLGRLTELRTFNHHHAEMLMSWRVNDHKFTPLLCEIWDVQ
Chain of Peroxisome proliferator-activated receptor delta (Homo sapiens) (Q03181 whole entry, looked up): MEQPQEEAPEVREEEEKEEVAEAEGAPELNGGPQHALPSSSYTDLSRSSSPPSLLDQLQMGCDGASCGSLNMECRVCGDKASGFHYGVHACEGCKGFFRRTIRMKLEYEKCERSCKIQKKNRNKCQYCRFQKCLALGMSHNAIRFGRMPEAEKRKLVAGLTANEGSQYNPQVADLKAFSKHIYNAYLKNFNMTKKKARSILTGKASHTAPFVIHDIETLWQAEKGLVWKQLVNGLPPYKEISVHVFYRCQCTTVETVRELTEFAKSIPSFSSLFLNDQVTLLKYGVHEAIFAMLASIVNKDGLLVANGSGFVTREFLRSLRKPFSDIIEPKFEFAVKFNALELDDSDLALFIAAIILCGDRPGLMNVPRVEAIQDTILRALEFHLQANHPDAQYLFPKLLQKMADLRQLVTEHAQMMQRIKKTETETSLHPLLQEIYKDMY
Chain of Peroxisome proliferator-activated receptor alpha (Homo sapiens) (Q07869 whole entry, looked up, the tested form may be a part): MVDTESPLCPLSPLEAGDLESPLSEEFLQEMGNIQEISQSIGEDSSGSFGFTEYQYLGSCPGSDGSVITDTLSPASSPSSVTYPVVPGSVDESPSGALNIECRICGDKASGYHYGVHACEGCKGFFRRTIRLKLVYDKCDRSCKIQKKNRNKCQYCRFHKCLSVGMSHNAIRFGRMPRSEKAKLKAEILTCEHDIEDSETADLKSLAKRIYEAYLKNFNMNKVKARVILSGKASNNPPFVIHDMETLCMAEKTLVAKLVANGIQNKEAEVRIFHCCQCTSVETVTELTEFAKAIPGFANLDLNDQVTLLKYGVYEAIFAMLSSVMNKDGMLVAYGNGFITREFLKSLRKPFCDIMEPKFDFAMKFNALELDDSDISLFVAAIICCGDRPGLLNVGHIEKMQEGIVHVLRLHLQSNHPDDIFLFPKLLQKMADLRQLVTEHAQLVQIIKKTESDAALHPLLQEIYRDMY
Chain of Retinoic acid receptor RXR-alpha (Homo sapiens) (P19793 whole entry, looked up): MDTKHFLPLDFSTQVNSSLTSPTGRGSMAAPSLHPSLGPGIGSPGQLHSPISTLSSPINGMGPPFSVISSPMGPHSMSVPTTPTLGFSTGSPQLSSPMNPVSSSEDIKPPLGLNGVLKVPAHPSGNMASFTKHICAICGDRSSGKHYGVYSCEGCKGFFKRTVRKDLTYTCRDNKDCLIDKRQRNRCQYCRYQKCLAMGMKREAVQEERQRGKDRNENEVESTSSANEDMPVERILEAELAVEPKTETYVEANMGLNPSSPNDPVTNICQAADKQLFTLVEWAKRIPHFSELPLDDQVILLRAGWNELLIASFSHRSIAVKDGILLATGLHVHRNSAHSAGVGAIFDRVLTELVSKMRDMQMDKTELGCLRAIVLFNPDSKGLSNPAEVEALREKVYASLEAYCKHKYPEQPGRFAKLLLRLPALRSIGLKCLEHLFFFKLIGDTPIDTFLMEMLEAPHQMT
Chain of Glutathione peroxidase 1 (Homo sapiens) (P07203 whole entry, looked up): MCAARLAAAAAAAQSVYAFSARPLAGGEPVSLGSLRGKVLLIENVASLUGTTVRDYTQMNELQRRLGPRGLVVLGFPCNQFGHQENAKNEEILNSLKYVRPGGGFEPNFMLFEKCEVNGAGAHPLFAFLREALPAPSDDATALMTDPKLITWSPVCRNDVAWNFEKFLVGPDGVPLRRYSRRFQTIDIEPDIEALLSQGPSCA

Regarding `CC(COc1ccc(Oc2ccccc2)cc1)Oc1ccccn1` (stereo not drawn), the activation in assay [1] was -2.33% (inactive); in assay [4], 0.631% (inactive) and 1.01% (inactive); in assay [17] it was -3.04% (inactive) and -2.31% (inactive); in [18], -1.12% (inactive) and 0.467% (inactive). In addition, the Potency result is “inactive and 39.8 µM (active)” in assay [2]; 48.6 µM (active) and 27.3 µM (active) in assay [16]. Further, the call in [3], in assay [5], in [8], in [10], in assay [11] and in assay [12] was inactive. Also, the max response is 11.7% and -13.8% in assay [6]; -19.9% and -8.14% in assay [13]; -8.09% (inactive) and -10.1% (inactive) in assay [14]; -1.27% (inactive) and -0.944% (inactive) in [19]; 2.4% (inactive) and -4.17% (inactive) in assay [20]; -1.69% (inactive) and -16.3% (inactive) in assay [21]. Further, the Potency entry in assay [7], in [9], in assay [22], in [23], in assay [24] and in assay [25] was “inactive” throughout. The Potency entry in assay [26] and in assay [28] was “inactive” in each case. Moreover, in assay [15], the activity change % (negative = inhibition) was 4.1% (inactive) and -8.02% (inactive). For the same compound, the activity change, negative = inhibition in [27] was -5.43%.
Turning to `CC1(C)SC2C(NC(=O)Cc3ccccc3)C(=O)N2C1C(=O)O` (stereo not drawn), the Potency result in assay [23], in [24], in assay [25] and in assay [26] was “inactive” throughout. In assay [27], the activity change, negative = inhibition was -15.9%.
Regarding `Oc1cc(O)cc(O)c1`, the Potency result in assay [23], in assay [24], in [25] and in assay [26] was “inactive” throughout. Moreover, the activity change, negative = inhibition in assay [27] was -21.2%.
